Source: PubChem BioAssay (Center for Chemical Genomics, University of Michigan)
Shown is part of a subset that was picked to be rich in hits.
Dicer inh – inhibitors of Dicer pre-microRNA processing, primary screen, biochemical, cat-ELCCA, chemiluminescence; actives 6% (n = 47,000); Endoribonuclease Dicer (Homo sapiens), Q9UPY3; cat-ELCCA pre-miR-21 Dicer processing; active compounds read high; z-score at 25 µM; AID 1347074, 2019; in the data active = z-score above about 3, passing the limit was not always enough;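 note: plate controls were vehicle for no effect and no enzyme for full effect; higher signal means more uncleaved substrate so more Dicer inhibition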
Starred values were filed as active, the others as inactive; ! = a repeat was not active.

SMILES	Dicer inh
N#Cc1ccc(C(=O)COc2ncnc3cc(Cl)ccc23)cc1	-1.1
CN1C(=O)C(O)(CC(=O)c2ccc(C(C)(C)C)cc2)c2ccccc21 (stereo not drawn)	0.59
COc1ccc(CNCc2ccc3c(c2)OCO3)cc1OC	-0.8
CC(C)S(=O)(=O)c1csc(NC(=O)Nc2ccccc2Cl)c1	1.7
CCOC(=O)CSc1nc(C)c2cc(C)c(C)cc2n1	2.4
CCOc1ccccc1C1C(C(=O)OC2CCCC2)=C(C)NC2=C1C(=O)CCC2 (stereo not drawn)	0
CCCCCc1ccc(C(=O)NCc2cccs2)cc1	-0.45
Clc1ccc(/C=C2\CCCC3C2=NNC3c2ccc(Cl)cc2)cc1 (stereo not drawn)	0.14
CCOc1cc(C2c3c(oc4ccc(C)cc4c3=O)C(=O)N2Cc2ccccc2)ccc1O (stereo not drawn)	-0.16
Clc1ccc(-c2ccc3c4ccccc4cc-3o2)cc1	2.6
CCOC(=O)NC(Nc1ccc(C)cc1)(C(=O)OCC)C(F)(F)F (stereo not drawn)	-0.51
CCCCCC1(C(=O)OCC)CC(C)(c2csc(N)n2)OC1=O (stereo not drawn)	-0.97
CN=C1NC(=O)CC(C(=O)Nc2ccc(F)cc2)S1 (stereo not drawn)	2.4
Cc1ccc2oc3c(c(=O)c2c1)C(c1ccc(F)cc1)N(c1ccccn1)C3=O (stereo not drawn)	0.58
Cc1cc(C)n2c(SCC(C)C)nnc2n1	-0.03
CCN(CC)c1ccc(/C=C/c2noc(-c3ccccc3O)n2)cc1	0.97
CCCCOC(=O)C1=C(C)NC2=C(C(=O)CCC2)C1c1cc(OC)c(OC)cc1Br (stereo not drawn)	2.2
CN(C)C(=O)c1ccc(C(C)(C)C)cc1	0.31
CCCN1CN=C(NS(=O)(=O)c2ccc(C)cc2)NC1	0.67
O=C(O)C1C2C=CC3(CN(c4ccccc4)C(=O)C13)O2 (stereo not drawn)	1.5
COC(=O)c1cc(=O)n2c(c1C(=O)c1ccc(Cl)cc1)SCC2	5.6*
Cc1ccc(S(=O)(=O)NNC(=S)Nc2c(Cl)cccc2Cl)cc1	-0.42
O=C(/C=C/Sc1ccccn1)c1ccc(Br)cc1	3*
NC(=O)c1ccc(-c2ncc3c(n2)-c2ccsc2SC3)cc1	-0.44
Cc1nc2nc(C)c(CCC(C)C)c(=O)n2[nH]1	-0.5
SMILES	Dicer inh
CCOC(=O)c1cnc2c(C)cc(C)cc2c1Nc1ccc(N(C)C)cc1	2.9
Cc1cn(CCC(=O)Nc2nn(C)c3cccc(F)c23)c2ccccc12	0.42
O=[N+]([O-])/C=C/c1c2ccccc2cc2ccccc12	2.8
CC1CC(=O)Nc2ccccc2N1C(=O)Nc1ccccc1OC(F)(F)F (stereo not drawn)	-0.85
Cn1c2c(c(=O)n(C)c1=O)CN(CCc1ccc(Cl)c(Cl)c1)CN2	-5.6
CCOC(=O)c1cnc2ccc(OCC)cc2c1Cl	0.45
CCn1c2ccccc2c2cc(CN3CCC(N4CCCCC4)CC3)ccc21	-0.94
C=CCc1c(CCC)nc(SCc2ccc(F)cc2)[nH]c1=O	2.3
Cc1ccc(S(=O)(=O)Nc2cccc3ccccc23)cc1	2.9
Fc1ccc(CN2C3=NCCCN3c3ccccc32)cc1	0.52
O=C1c2cccc3c(N4CCOCC4)ccc(c23)C(=O)N1c1ccccc1	0.14
CC1CN(c2ncccc2[N+](=O)[O-])CC(C)O1 (stereo not drawn)	1.5
COc1cccc(-c2nc(-c3ccc(Cl)cc3)no2)c1	3*
COc1ccc(NC(=O)Nc2c(C)noc2-c2ccccc2)cc1	1.5
CCOC(=O)c1ccc2c(c1)C1C=CCC1C(c1ccccc1)N2 (stereo not drawn)	-0.56
COc1ccc(OCc2nnc3n2N=C(c2ccc(Br)cc2)CS3)cc1	3*
Cc1cc(C)c2c(n1)sc1c(=O)n(/N=C/c3ccccc3)c(C)nc12	-0.57
CSC(N)=Nc1ccc(Cl)cc1	3*!
CCNC(=O)c1c(C)nc2ccccn12	0
CC(=O)Nc1nc2ccccc2n1CCN(C)C	24
COc1ccccc1C1Nc2ccccc2-c2cc(C)nn21 (stereo not drawn)	0.8
OC(C#CCN1CCOCC1)(c1ccccc1)c1cccc(F)c1 (stereo not drawn)	1.8
COc1ccc(C2c3c(oc4ccccc4c3=O)C(=O)N2c2ccc(C)cn2)cc1OC (stereo not drawn)	1.6
CC(=O)Nc1ccc(NS(=O)(=O)c2ccc(C)cc2)cc1[N+](=O)[O-]	-0.02
COCCN1C(=O)C(=O)/C(=C(\O)c2ccc(Cl)cc2)C12C(=O)N(C)c1ccccc12 (stereo not drawn)	-0.97
SMILES	Dicer inh
COC(=O)c1sc(N2C(=O)C(O)=C(C(=O)c3cccs3)C2c2ccc(Cl)cc2)nc1C (stereo not drawn)	3.8*
COc1ccc(S(=O)(=O)Nc2ccc(N3CCOCC3)cc2)cc1	-0.27
CCc1ccnc(NC(=O)Nc2c(Br)cc(C(C)C)cc2Br)c1	1.3
CN(C)c1ccc(-c2nnc(SCc3ccccc3)o2)cc1	1.5
COC(=O)c1ccc(S(=O)(=O)NC2Cc3ccccc3C2)n1C	1.1
CCOC(=O)C1=C(N)Oc2cc(O)ccc2C1c1ccc(F)cc1F (stereo not drawn)	0.45
CCOc1ccc(Nc2nc3ccccc3c(=O)s2)cc1	0.49
O=C1C(=O)N(Cc2ccccc2)c2ccccc21	-0.23
COC(=O)c1ccc(CSc2ccccc2NC(=S)Nc2cccc(C(F)(F)F)c2)o1	4.4*
Cc1ccc(S(=O)(=O)Nc2ccc(O)c(S(=O)(=O)c3ccc(C)cc3)c2)cc1	4*
O=C(CSc1ccccn1)Nc1ccccc1Sc1nccc(C(F)(F)F)n1	-1.3
O=C(CSc1nc(SCC(=O)c2ccc(Cl)cc2)c2ccccc2n1)c1ccc(Cl)cc1	0.59
O=S(=O)(c1ccc(NC(=S)NC2CCCC2)cc1)N1CCCCC1	1.8
COc1ccc(C(=O)c2coc3ccc(O)cc23)cc1	5.4*
CCOC(=O)C(=CNc1ccc(F)c(C#N)c1)C(=O)OCC	3.4*
Cc1cc(C)c2c(N)c(S(=O)(=O)Cc3ccccc3)sc2n1	4.1*
CSc1ccc(/C=N/Nc2ccc(Cl)cc2Cl)s1	5.2
Cc1c(C(=O)O)c2ccccc2[nH]c1=O	1
CCOC(=O)c1cnn(-c2ccccc2)c1NC(=O)CN1CCOCC1	0.11
CC(NCC(O)Cn1c2ccccc2c2ccccc21)C(=O)O (stereo not drawn)	-4.7
O=C(CC1(O)C(=O)N(CCc2ccccc2)c2ccc(Br)cc21)c1cccs1 (stereo not drawn)	3
O=C1Nc2ccccc2C1=Nc1ccc(Cc2ccc(N=C3C(=O)Nc4ccccc43)cc2)cc1	3.9*
CCSC1=C(C#N)C(=O)NC(C)S1 (stereo not drawn)	-1.4
CCOC(=O)N1CCC(N2CCN(S(C)(=O)=O)CC2)CC1	5*
CSc1nc(-c2ccccc2)nc(Sc2ccc(Cl)cc2Cl)c1C#N	-1.3
O=C(c1ccccc1I)n1ccc2ccccc21	-0.81
CCOC(=O)C(=NNc1ccc(OC)cc1[N+](=O)[O-])C(=O)OCC	-0.83
CCC(=O)N1c2ccccc2-c2nnc(SC)nc2OC1c1ccc(C(=O)O)cc1 (stereo not drawn)	0.34
OC1(c2ccc(F)cc2)Cc2ccccc2C2=NCCN21 (stereo not drawn)	5.6*
